Mcl-1 Bim block = inhibitors of Bim-Mcl-1 interaction, human; AID 1009; hit rate 0.1% among 190,000; inhibition, % at 10 µM; Q07820; Bead-based flow cytometry, Bim peptide-Mcl-1 binding; in the data active = inhibition above about 40%
MCL1-BIM inh = disrupts human MCL1 binding to BIM-BH3 peptide | inhibition, % at 10.9 µM | GST-MCL1 / FITC-Bim-BH3 fluorescence polarization | hit rate 0.68% among 320,000 | AID 2057;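 active = inhibition above the mean inhibition of all tested compounds plus 3 SD, set per campaign, cut at about 40% in these data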;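 also: higher means more loss of mP so more displacement of Bim peptide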
GLD-1 TGE inh = GLD-1-TGE RNA interaction inhibition (C. elegans) | Q17339 | purified GLD-1 + fluorescein TGE RNA, fluorescence polarization | inhibition, % at 5.96 µM | hit rate 0.44% among 320,000 | AID 2280;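 active = percent inhibition above a per-plate cutoff, the plate mean of test compounds plus 3 SD, cut at about 30% in these data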
Target sequence (Q17339 whole entry, looked up): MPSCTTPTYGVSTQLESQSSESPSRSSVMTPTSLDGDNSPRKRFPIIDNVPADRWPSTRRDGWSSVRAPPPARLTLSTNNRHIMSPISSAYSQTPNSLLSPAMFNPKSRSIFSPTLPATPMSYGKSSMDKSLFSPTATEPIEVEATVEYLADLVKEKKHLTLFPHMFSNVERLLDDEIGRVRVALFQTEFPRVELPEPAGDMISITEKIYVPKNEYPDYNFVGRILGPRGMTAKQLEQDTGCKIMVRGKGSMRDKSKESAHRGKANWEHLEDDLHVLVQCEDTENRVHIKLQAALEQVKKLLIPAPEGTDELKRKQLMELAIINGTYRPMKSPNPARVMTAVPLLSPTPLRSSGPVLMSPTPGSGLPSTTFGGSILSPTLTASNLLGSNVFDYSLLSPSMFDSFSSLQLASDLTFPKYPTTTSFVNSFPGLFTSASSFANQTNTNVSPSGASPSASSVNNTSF
Mcl1-Bid inh = Mcl-1/Bid interaction inhibition; hit rate 0.97% among 220,000; AID 1021; inhibition, % at 21.7 µM; TR-FRET Mcl-1/Bid-Dy647 peptide binding, 1536-well;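 active = compounds that cut the binding signal by more than half at the single screening dose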;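 also: His-tagged Mcl-1 with europium anti-His antibody binding Bid BH3 peptide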
Mcl1 Noxa PPI = Mcl-1/Noxa interaction inhibition. Q07820. TR-FRET Mcl-1/Noxa peptide binding, 2 h. inhibition, % at 21.7 µM. hit rate 1.5% among 220,000. AID 1022;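 active = compounds that cut the protein-peptide binding signal by more than 50% relative to plate controls in a single-dose test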;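 also: His-tagged Mcl-1 with rhodamine Noxa BH3 peptide and terbium anti-His antibody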
Bcl-xL primary = Bcl-xL (human) inhibition; GST-Bcl-xL / FITC-Bim BH3 peptide fluorescence polarization; Q07817; hit rate 0.7% among 320,000; inhibition, % at 10.9 µM;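 active = inhibition above the mean of all tested compounds plus 3 SD, cutoff set per campaign, cut at about 30% in these data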;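 also: inhibitors lower millipolarization by displacing the labeled peptide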
Numbers stand for hits; i = inactive; nt = no result given. This is a sample that favours compounds with a hit; in the whole collection about 2.3% have one here.

SMILES | Mcl-1 Bim block | MCL1-BIM inh | GLD-1 TGE inh | Mcl1-Bid inh | Mcl1 Noxa PPI | Bcl-xL primary
Cc1ccc(NC(=O)Cn2c(O)c(N=NC(=O)c3ccncc3)c3ccccc32)cc1 | i | i | i | i | i | i
O=Cc1ccc(OCc2nnsc2Cl)cc1 | i | i | i | i | i | i
O=[N+]([O-])c1cc(-c2ccc(C(=S)N3CCOCC3)o2)ccc1Cl | i | 43 | i | i | i | 37
CC(C)N1C(=O)/C(=C\c2nc3ccccc3c(=O)n2-c2ccccc2)c2ccccc21 | i | i | i | i | i | i
C[C@@H]1CCC[C@]2(O[C@@H](CCO)C[C@H](O)[C@H]2O)O1 | nt | i | i | nt | nt | i
Cc1cc(-c2ccc(N=Nc3c(S(=O)(=O)O)cc4cc(S(=O)(=O)O)cc(N)c4c3O)c(C)c2)ccc1N=Nc1c(S(=O)(=O)O)cc2cc(S(=O)(=O)O)cc(N)c2c1O | nt | 96 | i | nt | nt | 65
CCOC(=O)CCCNC(=O)CCNC(=O)c1ccc(OCC)cc1 | i | i | i | i | 66 | i
CNS(=O)(=O)c1ccc2nc(NC(=O)c3ccc(N4C(=O)CCC4=O)cc3)sc2c1 | i | i | i | i | 60.1 | i
Cc1c(NC(=O)c2ccc(S(=O)(=O)N(C)c3ccccc3)cc2)c(=O)n(-c2ccccc2)n1C | i | i | i | i | i | i
Cc1ccc(-c2nc3c(c(=O)[nH]c(=O)n3Cc3ccccc3)n2C)s1 | nt | i | i | 65.3 | i | i
CC(=O)NCCc1ccc(S(=O)(=O)N2CCCC2)cc1 | nt | i | i | i | i | i
Cc1ccccc1SCC(=O)OCC(=O)Nc1ccc(N(C)C)cc1 | i | i | i | i | 60.6 | i
CCn1c(-c2ccccc2)csc1=Nc1ccc(O)cc1 | i | i | i | i | 64 | i
CCN1/C(=C/C=C/C=C/c2sc3ccccc3[n+]2CC)Sc2ccccc21 | nt | 140.3 | i | i | i | 127.8
CCn1c(C)cc(/C=C2\NC(=O)N(Cc3ccc(Cl)cc3)C2=O)c1C | i | i | i | 90.1 | 82.7 | i
O=C(/C=C\Nc1ccc(S(=O)(=O)Nc2ncccn2)cc1)c1cccc2ccccc12 | nt | i | i | 95.9 | i | i
CCCCNC(=S)N(C)/N=C/c1sc(N2CCCCC2)nc1-c1cccs1 | i | i | i | i | i | 39
CCc1ccc(CNC(=O)CCc2cn(C)c3ccccc23)cc1 | nt | i | i | nt | nt | i
CCn1c2ccccc2c2nnc(SCC(=O)OCN3C(=O)c4ccccc4C3=O)nc21 | i | i | i | i | i | i
CC(C)CNc1c(N)n(CC(C)C)c(=O)[nH]c1=O | i | nt | nt | i | i | nt
Nc1nccnc1C(=O)OCC(=O)NCCc1ccc(S(N)(=O)=O)cc1 | nt | i | i | nt | nt | 35.2
NC(=O)C(c1ccccn1)c1ncc(C(F)(F)F)cc1Cl (stereo unspecified) | i | i | i | i | i | i
COc1ccc(-c2n[nH]c(C)c2-c2ccc(Cl)cc2)c(O)c1OC | i | i | i | i | i | i
CCCCNC(=O)CS(=O)Cc1nc(-c2cccc(C)c2)oc1C (stereo unspecified) | i | i | i | i | i | i
COc1ccccc1CNC(=O)c1cccc(N(C)C)c1 | i | i | i | i | i | i
SMILES | Mcl-1 Bim block | MCL1-BIM inh | GLD-1 TGE inh | Mcl1-Bid inh | Mcl1 Noxa PPI | Bcl-xL primary
CSc1ccc(NC(=O)C(C)N2CCN(C)CC2)cc1 (stereo unspecified) | nt | i | i | nt | nt | i
CC1CCCC(C)N1CCNC(=O)C1CCN(S(=O)(=O)N2CCCCC2)CC1 (stereo unspecified) | i | i | i | 102 | i | i
CCOC(=O)c1sc2nc(C(C)C)c3c(c2c1N)CCC3 | i | i | i | i | i | i
O=C(CN1C(=O)S/C(=C\C=C\c2ccccc2)C1=O)Nc1ccc(O)cc1 | i | i | i | i | 54.8 | i
Cc1ccccc1NC(=O)/C=C/c1ccc([N+](=O)[O-])s1 | i | i | i | 52 | i | i
C#CCOCCOCCOCCNc1nc(N2CCN(C(=O)[C@H](CCC(=O)O)n3cc(C(N)CC(C)C)nn3)CC2)nc(N2CCN(C(=O)[C@H](CCC(=O)O)n3cc(C(N)[C@H](C)CC)nn3)CC2)n1 (stereo partly specified) | i | i | i | 76.0 | i | i
COc1ccc(C(=O)O)cc1NC(=S)NC(=O)c1ccc(-c2ccc(Cl)cc2)o1 | i | nt | nt | i | 75 | nt
COc1cc(/C=N/n2c(COc3ccccc3)n[nH]c2=S)cc(Br)c1O | nt | i | i | nt | nt | i
O=C(COC(=O)c1ccccn1)NC1CCCCC1 | 66.0 | i | i | i | i | i
CCOC(=O)N1CCN(CC(=O)Nc2cc(OCC)ccc2OCC)CC1 | i | i | i | 60 | i | i
CC(C)c1nc2sc3c(=O)[nH]c(=S)[nH]c3c2c2c1CCC2 | i | nt | nt | i | 81 | nt
O=C(CNS(=O)(=O)c1ccccc1)OCc1cccc([N+](=O)[O-])c1 | i | i | i | i | i | 37.6
Cc1cccc(C(=O)Nc2ccnc(-c3cccnc3)n2)c1 | i | i | i | 91 | i | i
N#CC1=C(N)N2C(=C(C#N)C1c1ccc(Br)cc1)Nc1ccccc12 (stereo unspecified) | i | i | i | 51.3 | i | i
COc1ccc(S(=O)(=O)/C(C#N)=C/Nc2cccc(F)c2)cc1 | nt | i | i | nt | nt | i
Cc1cc(C)n2nc(C)c(Br)c2n1 | i | i | i | i | i | i
COCCn1c(=S)[nH]c2cc(OC)c(OC)cc2c1=O | i | i | i | i | i | i
CCN(CC)C(=O)c1sc2nc(N3CCOCC3)c3c(c2c1N)CCCC3 | i | i | i | i | 58.6 | i
CC1=C(C#N)C(=O)NC(=O)/C1=C/c1ccc(-c2ccc(S(N)(=O)=O)cc2)o1 | i | i | i | i | 87 | i
CCn1cc(C(=O)Nc2ccc(-n3cnnn3)c(OC)c2)c(=O)c2ccc(C)nc21 | i | nt | nt | i | 58.0 | nt
CS(=O)(=O)c1ccc(C(=O)Nc2ccc(N3CCCC3)cc2)c(Cl)c1 | i | i | i | i | 67 | i
